Our source for the growth inhibition values is PubChem BioAssay (NCI).

The panel holds about 79,000 compounds, 15% with a hit somewhere; the sample as a whole holds those more often. Active and inactive are the calls of the source. No stated cut-off is given here; in the data, active means growth inhibition above about 70%; inactive means the rest.

This assay can be described thus: NCI Yeast Anticancer Drug Screen. Data for the rad50 strain (AID 155).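 Further: 0% = growth of vehicle-only cultures of the same strain.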 The following applies: S. cerevisiae rad50 strain growth inhibition; at 50.0 µM (retest, dose inferred, filed as 5.0); active compounds read high. An outline of the steps:
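Vehicle-treated cultures provide the reference for the growth inhibition reported for compound-exposed, repair-deficient yeast.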
As for `CC(C)N=C(NC(C)C)SCCCCCCSC(=NC(C)C)NC(C)C`, the growth inhibition was -2% (inactive).
Turning to `CCCCCOC(=S)SSSC(=S)OCCCCC`, the growth inhibition is 96% (active).
`CCCCCCCCCCCCCCCC[N+](C)(C)CC(=O)O`: the growth inhibition is 92% (active).
For `Cc1cc(C)c([O-])c(-[n+]2c(-c3ccccc3)cc(-c3ccccc3)cc2-c2ccccc2)c1` the value was 14% (inactive).
Consider `CC(=O)NNc1ccc(Cl)cc1[N+](=O)[O-]`, for which the growth inhibition is 30% (inactive).
For `O=C(NC(=Nc1ccccc1)SCCSC(=Nc1ccccc1)NC(=O)c1ccccc1)c1ccccc1` the value was 0% (inactive); for `CN(C)CCCNc1ccc(O)c2c1C(=O)c1ccccc1C2=O`, 99% (active).
With `COC(=O)C(=O)C(/C=N/C(=S)NCCc1ccc(OC)c(OC)c1)=C(/O)c1ccc([N+](=O)[O-])cc1` the figure was 15% (inactive); with `CCCC(=O)OCC1CC2C=CC1C2` (stereo not given), -3% (inactive).
With `CN(NC(=O)/C(=C/c1cc(Cl)cc(Cl)c1O)NC(=O)c1ccccc1)c1cnn(-c2ccccc2)c(=O)c1Cl` the figure was 43% (inactive); with `CC(C)N(C(=O)CC1(O)CCCCC1)C(C)C`, -14% (inactive).
On to `COC(=O)C1C(c2ccccc2)=N[C@@H](c2ccccc2)[C@H]1C(=O)OC` (stereo not given in full), for which the growth inhibition was -3% (inactive).
For `O=C1C(=Cc2ccccc2O)N=C(c2ccccc2)N1n1c(-c2ccccc2)nc2ccccc2c1=O` the value was 31% (inactive); for `CCOc1ccc2c(c1)[n+]([O-])c(-c1ccc([N+](=O)[O-])cc1)c(N)[n+]2[O-]`, 82% (active); for `O=C(NCCCNCCCCNCCCNC(=O)c1cc(-c2ccccc2)nc2ccccc12)c1cc(-c2ccccc2)nc2ccccc12`, 98% (active).
